Test [1] in a line: qHTS for Activators of Parkin Expression: LOPAC Validation Assay (NLuc Reporter) (AID 720572). In a few lines: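 Parkin promoter-driven FLuc/NLuc neuronal reporter cells; 24 h plating, 7-pt dose response, 24 h at 37 C/5% CO2; FLuc then NanoLuc reagent, 10 min each, luminescence; DMSO/positive control normalized.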
A general note: qHTS replaces the single test concentration by a dilution series.

The nature of test [2]: qHTS for Activators of Parkin Expression: LOPAC Validation Assay (FLuc Reporter) (AID 720573). Summed up: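 Neuronal cell line stably carrying FLuc/NLuc coincidence reporter under Parkin promoter; cells plated 24 h, then compounds added in 7-point dose response for 24 h at 37 C. FLuc luminescence read; normalized to DMSO and positive control (100%).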
A short description of test [3]: qHTS assay for small molecule agonists of the antioxidant response element (ARE) signaling pathway measured by Nrf2-dependant transcriptional activity (AID 720636; active = well fitted curve in the direction sought with a large enough effect in the repeat runs; an effect the other way counts as inactive or inconclusive;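 also: HepG2 cells with an ARE-driven luciferase reporter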). Summed up: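 HepG2 ARE-luc reporter line, 1% dialyzed FBS; 6 hr attachment at 37 C, compound pinned in, 16 hr at 37 C/5% CO2; ONE-Glo, 30 min RT, luminescence read.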
Test [4] is described as follows: qHTS assay for small molecule antagonists of the retinoid-related orphan receptor gamma (ROR-gamma) signaling pathway - cell viability counter screen (AID 720652; active = well fitted curve in the direction sought with a large enough effect in the repeat runs; an effect the other way counts as inactive or inconclusive;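 also: CHO reporter cells with doxycycline-induced ROR-gamma expression; compound exposure lasted 16 hr before ATP read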). Summed up:
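Counter screen in CHO cells carrying TET-inducible ROR-gamma and an ROR response element-luciferase reporter; cells plated 5 hr, compound pinned, doxycycline added, then 16 hr at 37 C. Viability read as intracellular ATP by CellTiter-Glo luminescence.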

A short description of test [5]: qHTS assay for small molecule agonists of the antioxidant response element (ARE) signaling pathway measured by Nrf2-dependant transcriptional activity - cell viability counter screen (AID 720653; active = well fitted curve in the direction sought with a large enough effect in the repeat runs; an effect the other way counts as inactive or inconclusive). Particulars: ARE-bla HepG2 viability, CellTiter-Glo ATP luminescence, 16 h; max response: stronger effect = lower value. In a few lines: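 Cytotoxicity counter screen: intracellular ATP quantified by CellTiter-Glo luminescence in the same ARE-bla HepG2 plates, after 16 h compound exposure and a 2 h beta-lactamase substrate step.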

The target in test [6] is T1, Hexokinase-4 (Homo sapiens) + Glucokinase regulatory protein (Homo sapiens) (UniProt P35557+Q14397). Description: qHTS assay for inhibitors of recombinant human GCK-GKRP interaction: Diaphorase-coupled assay (AID 743205). Summed up:
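GST-GCK (10 nM) with FLAG-GKRP (10 nM), 5 mM glucose and 0.4 mM ATP in pH 7.6 Hepes; compounds preincubated 20 min with substrate. G6PDH/diaphorase coupling converts resazurin to resorufin, read kinetically (ex 525/em 590 nm) for 30 min.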

The target in test [7] is T1, Hexokinase-4 (Homo sapiens) + Glucokinase regulatory protein (Homo sapiens). Description: qHTS assay for inhibitors of recombinant human GCK-GKRP interaction: ADP-Glo assay (AID 743206). Summed up:
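GST-GCK and FLAG-GKRP (15 nM each in the dispensed mix, with 2 uM S6P) react with 0.4 mM ATP and 5 mM glucose (final) in Hepes pH 7.6 for 60 min at room temperature. ADP is measured by ADP-Glo luminescence.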

Test [8] can be described thus: qHTS assay for cell viability of HEK293 cells (AID 743288). Also: nearly all actives have a fitted effect of over 50% in size. Particulars: ATP luminescence (CellTiter-Glo), 18 h; max response: stronger effect = lower value. In a few lines:
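Parental HEK293 cells were seeded at 2,000 cells/well, rested at least 5 h at 37 C, then exposed to compounds in DMSO for 18 h at 37 C. Viability was read as ATP-dependent luciferase luminescence after 30 min at room temperature.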

Test [9] can be described thus: qHTS assay for cell viability of the p53RE-bla HCT-116 cell line (AID 743292). Also: nearly all actives have a fitted effect of over 55% in size. In a few lines:
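Luminescent ATP quantitation (CellTiter-Glo) served as the viability read-out; reagent was added after 16 h compound exposure at 37 C and read after 30 min at room temperature. Cells: p53RE-bla HCT-116, 4,000 per well.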

A short description of test [10]: qHTS profiling of the MIPE4 collection as inhibitors of Plasmodium falciparum (3D7) proliferation (AID 743344; call rule not given here). The note with it: P. falciparum 3D7 in erythrocytes, SYBR Green DNA fluorescence, 72 h; at 28.5 µM (top of the series). Summed up: (§1)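 Erythrocytes infected with P. falciparum (0.3% parasitemia, 2.5% hematocrit) incubated with compounds 72 h at 37 C, 5% CO2. Lysis with saponin/Triton buffer containing SYBR Green I, overnight at room temperature in the dark; DNA fluorescence (485/535 nm) normalised to 0.29 uM artemisinin and DMSO.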

A short description of test [11]: qHTS profiling of the MIPE4 collection as inhibitors of Plasmodium falciparum (DD2) proliferation (AID 743345; call rule not given here). Particulars: P. falciparum Dd2 in erythrocytes, SYBR Green DNA, 72 h; at 28.5 µM (top of the series). In a few lines:
as §1

Test [12] in a line: qHTS profiling of the MIPE4 collection as inhibitors of Plasmodium falciparum (DD2) proliferation (Rep 2) (AID 743346; call rule not given here). The note with it: P. falciparum Dd2 in erythrocytes, SYBR Green DNA, 72 h; at 28.5 µM (top of the series). In a few lines: as §1
A short description of test [13]: qHTS profiling of the MIPE4 collection as inhibitors of Plasmodium falciparum (HB3) proliferation (AID 743347; call rule not given here). The note with it: P. falciparum HB3 in erythrocytes, SYBR Green DNA, 72 h; at 28.5 µM (top of the series). Summed up:
as §1

Test [14] in a line: qHTS assay for measurement of the activity of small molecule inhibitors on Zika virus induced Caspase-3 activity in human iPSC derived neural progenitor cells (hNPCs) (AID 1224857). Also: nearly all actives have a fitted effect of over 65% in size. Also: potency is read from the fitted curve at half-maximal effect. Summed up: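 Pretreat hNPCs with compound 1 h; infect ZIKV 2 FFU/cell; 6 h 37 C, 5% CO2; Caspase-Glo 3/7, 30 min RT; luminescence; normalize to no-virus and virus-only wells.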
Test [15] can be described thus: qHTS assay for measurement of the activity of small molecule inhibitors on Zika virus induced Caspase-3 activity in human astrocytoma cells (AID 1224859). Summed up:
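Human SNB-19 astrocytoma cells in RPMI 1640 with 10% FBS receive compound one hour ahead of Zika virus at 2 FFU/cell. After 6 h infection, caspase-3/7 activity is detected by Caspase-Glo luminescence.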

Results filed as inconclusive are left out. A call without a number means that no potency is given here. Activity calls are given as the source filed them. Unless noted, calls follow the shape of the dose curve; as a rule, active = well fitted curve in the direction sought with a large enough effect; inconclusive = small, poorly fitted or top-dose-only effect, or another doubt; inactive = no such curve, though single readings can be large; an effect the other way counts as inactive or inconclusive.

T1 sequence (P35557 whole entry, looked up): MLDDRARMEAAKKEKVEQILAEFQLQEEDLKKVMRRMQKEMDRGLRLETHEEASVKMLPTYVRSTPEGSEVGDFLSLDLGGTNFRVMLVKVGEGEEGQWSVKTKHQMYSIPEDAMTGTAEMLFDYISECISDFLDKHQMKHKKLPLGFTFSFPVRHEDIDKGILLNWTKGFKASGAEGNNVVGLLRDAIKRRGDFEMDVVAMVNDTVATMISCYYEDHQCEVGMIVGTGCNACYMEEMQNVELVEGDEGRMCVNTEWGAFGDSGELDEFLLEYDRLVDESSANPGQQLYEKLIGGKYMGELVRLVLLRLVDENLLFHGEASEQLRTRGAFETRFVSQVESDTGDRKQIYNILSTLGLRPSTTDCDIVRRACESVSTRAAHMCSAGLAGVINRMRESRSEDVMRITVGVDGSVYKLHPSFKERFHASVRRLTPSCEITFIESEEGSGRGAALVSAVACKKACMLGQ
T1 sequence (Q14397 whole entry, looked up): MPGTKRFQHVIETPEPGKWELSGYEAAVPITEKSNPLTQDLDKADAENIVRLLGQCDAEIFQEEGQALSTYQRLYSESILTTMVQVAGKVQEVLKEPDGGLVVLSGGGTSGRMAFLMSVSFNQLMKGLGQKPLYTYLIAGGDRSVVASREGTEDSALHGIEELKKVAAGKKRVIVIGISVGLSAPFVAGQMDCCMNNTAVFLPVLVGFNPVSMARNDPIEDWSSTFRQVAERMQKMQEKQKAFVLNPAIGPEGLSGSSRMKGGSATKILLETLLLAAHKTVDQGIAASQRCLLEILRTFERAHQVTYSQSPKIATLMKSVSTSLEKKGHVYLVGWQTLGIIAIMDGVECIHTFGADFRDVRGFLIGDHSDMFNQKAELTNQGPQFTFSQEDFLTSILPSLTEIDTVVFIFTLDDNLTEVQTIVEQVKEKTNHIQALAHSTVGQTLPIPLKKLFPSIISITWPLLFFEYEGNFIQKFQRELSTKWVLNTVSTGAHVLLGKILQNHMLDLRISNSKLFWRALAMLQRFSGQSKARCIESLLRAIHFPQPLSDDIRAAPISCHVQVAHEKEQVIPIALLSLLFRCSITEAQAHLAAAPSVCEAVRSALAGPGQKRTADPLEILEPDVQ

Take `CN(C)CCC(c1ccc(Cl)cc1)c1ccccn1` (centres undefined): the Potency entry in [1], in [2], in test [3], in test [4], in test [7] and in [9] was “inactive” each time. The Potency result in [14] and in test [15] was “inactive” throughout. The max response is -2.73% (inactive) in test [5] and -8.98% (inactive) in test [8]. Further, in [6], the outcome was inactive. The compound further had a parasite growth, % of DMSO control in test [10] of 105%. In addition, in test [11], the parasite growth remaining, % of DMSO control (lower = more inhibition) was 70.9%. For the same compound, the parasite growth, % of control (lower = inhibition) in test [12] is 38.1%. For the same compound, the growth, % of control in test [13] was found to be 78.9%.

With `O=C(CCSCc1ccco1)NNC(=O)N1Cc2ccccc2Oc2ccc(Cl)cc21`, in [14], the Potency result was “inactive”. As for `O=C(Nc1ccncc1)c1cc([N+](=O)[O-])ccc1Cl`, the Potency entry in test [14] was “inactive”. On to `Cc1ccc2c(n1)Oc1ccc(C(C)C(=O)OCC(=O)N(C)C)cc1C2` (centres undefined), for which, in [14], the Potency was 14.1 µM (active). As for `Nc1nc(Nc2ccccc2)nc2c1ncn2[C@@H]1O[C@H](CO)C(O)[C@H]1O` (some centres undefined), in [14], the Potency result is “inactive”.

As to `Nc1nc2ccc(Cl)cc2n2c(-c3ccccc3)nnc12`, the Potency result in test [14] was “inactive”. The same measure, in the same setting: next, `O=c1cc(-c2ccccc2)oc2c(O)c(O)ccc12`: “inactive”; `Nc1ccn([C@H]2O[C@H](CO)[C@@H](O)C2(F)F)c(=O)n1`: “inactive”. For the compound `CC(C)c1cccc(C(C)C)c1N1C(=O)c2ccc(O)cc2C1=O`, in test [14], the Potency result was “inactive”. On the same count and under the same terms, next, `Nc1nc(SCc2ccc([N+](=O)[O-])cc2)c2ncn([C@@H]3O[C@H](CO)C(O)[C@H]3O)c2n1` (some centres undefined): “inactive”; `O=C(NOCC1CC1)c1cc(Br)c(F)c(F)c1Nc1ccc(I)cc1Cl`: “inactive”; `O=[N+]([O-])c1ccc(CSc2ncnc3c2ncn3[C@@H]2O[C@H](CO)C(O)[C@H]2O)cc1` (some centres undefined): “inactive”.

`CCCCN(CC)c1nc(C)nc2c1c(C)cn2-c1c(C)cc(C)cc1C`: the Potency entry in [14] was “inactive”. As for `C=C/C(C)=C/[C@@]1(C)SC(=O)C(C)=C1O`, the Potency entry in [14] is “inactive”. `COCCOc1cc2nc[nH]c(=O)c2cc1OCCOC`: the Potency entry in test [14] was “inactive”. Same read-out and setting: under `CS(=O)(=O)c1ccc(-n2nc(C(F)(F)F)cc2-c2ccc(F)cc2)cc1` stands “inactive”; under `COc1ccc(/C=C/c2nc(NCCCN(C)C)c3ccccc3n2)cc1`, “inactive”.

As to `Clc1ccc(N2CCN(Cc3cc4ccccn4n3)CC2)cc1`, the Potency entry in test [1], in test [2], in test [7], in test [14] and in test [15] was “inactive” throughout. Besides, the outcome in [6] was inactive.

Regarding `COCCOc1cc2ncnc(Cl)c2cc1OCCOC`, the Potency result in [14] was “inactive”. On the same count and under the same terms, next, `NC(=O)C1=CN(C2OC(COP(=O)(O)OP(=O)(O)OC[C@H]3O[C@@H](n4cnc5c(N)ncnc54)[C@H](OP(=O)(O)O)C3O)C(O)C2O)C=CC1` (some centres undefined): “inactive”. For `Nc1ncnc2c1ncn2[C@@H]1O[C@H](CO)C(O)[C@H]1O` (some centres undefined), the Potency result in test [14] is “inactive”.

With `CCCCCCCCCCCCCCCCCCN(CCCCCCCCCCCCCCCCCC)CCCN(CCO)CCO`, in test [14], the Potency result is “inactive”. On the same count and under the same terms, next, `CC(C)(C)NCC(O)COc1nsnc1N1CCOCC1` (centres undefined): “inactive”; `CN[C@H](CC(C)C)C(=O)N[C@H]1C(=O)N[C@@H](CC(N)=O)C(=O)N[C@H]2C(=O)N[C@H]3C(=O)N[C@H](C(=O)N[C@H](C(=O)O)c4cc(O)cc(O)c4-c4cc3ccc4O)[C@H](O)c3ccc(c(Cl)c3)Oc3cc2cc(c3O[C@@H]2O[C@H](CO)[C@@H](O)[C@H](O)[C@H]2O[C@H]2C[C@](C)(N)[C@H](O)[C@H](C)O2)Oc2ccc(cc2Cl)[C@H]1O`: “inactive”; `CCC(CO)Nc1nc(NCc2ccccc2)c2ncn(C(C)C)c2n1` (centres undefined): “inactive”.
